The text below walks through data of PubChem BioAssay (Tox21).

The structures appear in SMILES notation. Inconclusive results are not listed. The source made the active and inactive calls. Unless noted, calls follow the shape of the dose curve; as a rule, active = well fitted curve in the direction sought with a large enough effect in the repeat runs; inconclusive = weak or mixed curves; inactive = no such curve, though single readings can be large; an effect the other way counts as inactive or inconclusive. Positions of bridges follow the written chain, without caps; N, C: chain ends. Non-standard residues stand in square brackets, D forms with d. Residues, ends and D or L forms follow the SMILES beside them. *: point of attachment. X2 = CC[C@H](C)CCCCC(=O)*; Dab = NCC[C@H](N)C(=O)O

The nature of assay [1]: qHTS assay for small molecules that induce genotoxicity in human embryonic kidney cells expressing luciferase-tagged ATAD5 (AID 651632). Also: nearly all actives have a fitted effect of over 15% in size. The method, boiled down:
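Increased luciferase signal from ATAD5-tagged reporter cells indicates DNA-damage-driven ATAD5 induction. HEK293T cells are treated for 16 hr at 37C before detection with Amplite.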

A short description of assay [2]: qHTS assay for small molecule agonists of the p53 signaling pathway - cell viability (AID 651633; calls by dose curve;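 also: p53RE-bla HCT reporter cells with a stable beta-lactamase p53 reporter; series mostly up to about 83 µM; nearly all actives have a fitted effect of over 30% in size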). The method, boiled down:
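Viability counter-read: CellTiter-Glo luminescence (30 min, room temperature) in the same p53RE-bla plates. These plates had been exposed to compounds for 16 h at 37 C.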
(In qHTS, concentration-response curves come from the screen itself.)

Assay [3] is described as follows: qHTS assay for small molecules that induce genotoxicity in human embryonic kidney cells expressing luciferase-tagged ATAD5 - cell viability (AID 651634; calls by dose curve; also: nearly all actives have a fitted effect of over 25% in size). The method, boiled down: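 Cytotoxicity counterscreen in HEK293T cells bearing an ATAD5-luciferase reporter: live-cell protease activity measured by CellTiter-Fluor fluorescence after 15.5 hr compound exposure.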

Assay [4] in a line: qHTS assay for small molecule disruptors of the mitochondrial membrane potential - cell viability (AID 720634; calls by dose curve; also: nearly all actives have a fitted effect of over 20% in size; also: potency is read from the fitted curve at half-maximal effect). The method, boiled down:
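After overnight attachment at 37 C, HepG2 cells received compound or DMSO vehicle for 1 hr. Viability is then taken from ATP-driven luminescence following a 30 min room-temperature CellTiter-Glo step.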

A short description of assay [5]: qHTS assay for small molecule disruptors of the mitochondrial membrane potential (AID 720635). Also: potency is read from the fitted curve at half-maximal effect. The method, boiled down: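 Mitochondrial membrane potential tracked with Mito-MPS dye, red aggregates (ex 540/em 590 nm) against green monomers (ex 490/em 535 nm). Compound treatment 1 hr at 37C, dye 30 min in HepG2.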
Assay [6] can be described thus: qHTS assay to test for compound auto fluorescence at 590 nm (red) in HepG2 cells (AID 720674). Put shortly: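 1 hr compound incubation on HepG2 cells, 37 C, 5% CO2; plate read ex 540 nm / em 590 nm; intensities reported as Rose Bengal sodium equivalents.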
Assay [7] in a line: qHTS assay to test for compound auto fluorescence at 535 nm (green) in HepG2 cells (AID 720675).
Assay [8] in a line: qHTS assay to test for compound auto fluorescence at 460 nm (blue) in HEK293 cells (AID 720678). The method, boiled down:
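HEK293, 2,000 cells/well, 10% dialyzed FBS; attach 4-5 hr 37C; pin compound or DMSO; o/n 37C/5% CO2; fluorescence 405/460 nm; triamterene-equivalent units.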

A short description of assay [9]: qHTS assay to test for compound auto fluorescence at 590 nm (red) in HEK293 cells (AID 720679). Put shortly: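 Intensity at 540nm excitation and 590nm emission is reported as Rose Bengal sodium-equivalent autofluorescence. Measurements followed overnight exposure (37C, 5% CO2) of HEK293 cells, 2,000 per well, to 23 nL compound.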

As for `CC(=O)N[C@@H](CC(=O)N[C@@H](CCC(=O)O)C(=O)O)C(=O)O`, the Potency result in assay [1], in [2], in assay [3], in [4], in assay [5] and in assay [6] was “inactive” throughout. The Potency entry in assay [7], in [8] and in assay [9] was “inactive” throughout.
As to `COC(=O)CC[C@H](N)C(=O)O`, the Potency result in [1], in assay [2], in [3], in assay [4], in [6] and in assay [7] was “inactive” each time. Further, the Potency entry in [8] is “inactive”.
As for `CC[C@H](C)CCCCC(=O)N[C@@H](CCN)C(=O)N[C@H](C(=O)N[C@@H](CCN)C(=O)N[C@H]1CCNC(=O)[C@@H]([C@H](C)O)NC(=O)[C@H](CCN)NC(=O)[C@H](CCN)NC(=O)[C@H](CC(C)C)NC(=O)[C@@H](CC(C)C)NC(=O)[C@H](CCN)NC1=O)[C@@H](C)O` (X2-[Dab]T[Dab][Dab][Dab][dL]L[Dab][Dab][dT]; lactam 4-C), the Potency result in [1], in assay [2], in [3], in assay [4], in [6] and in [7] was “inactive” in each case. For the same compound, the Potency result in assay [8] and in assay [9] was “inactive” throughout.
Take `O=C(CCCCCCCCCCCCC1CCCC1)Nc1ccc(S(=O)(=O)c2ccc(NC(=O)CCCCCCCCCCCCC3CCCC3)cc2)cc1`: the Potency result in assay [1], in assay [2], in assay [3], in [4], in assay [5] and in assay [6] was “inactive” throughout. In addition, the Potency entry in assay [7], in assay [8] and in assay [9] was “inactive” in each case.
`CCOC(=O)Oc1c(OC)cc(C(=O)O[C@@H]2C[C@@H]3CN4CCc5c([nH]c6cc(OC)ccc56)[C@H]4C[C@@H]3[C@H](C(=O)OC)[C@H]2OC)cc1OC`: the Potency result in assay [1], in assay [2], in [3], in assay [6], in assay [7] and in [8] was “inactive” in each case. The Potency in [4] is 10.1 µM (active).
On to `COc1ccc(C(=O)CCC(=O)O)c2ccccc12`, for which the Potency entry in assay [1], in [2], in assay [3], in assay [4], in assay [5] and in assay [6] was “inactive” throughout. The Potency entry in [7], in assay [8] and in assay [9] was “inactive” each time.
Turning to `NCCCC[C@H](N)C(=O)O`, the Potency entry in assay [1], in assay [2], in [3], in assay [4], in assay [6] and in assay [7] was “inactive” throughout. In addition, the Potency result in assay [8] and in [9] was “inactive” throughout.
Take `Cc1c(Cl)cccc1Nc1ncccc1C(=O)O`: the Potency entry in [1], in assay [2], in assay [3], in assay [4], in [6] and in assay [7] was “inactive” throughout. The Potency result in [8] and in assay [9] was “inactive” throughout. The Potency in [5] is 13.3 µM (active).
As to `N[C@H](CC(=O)O)C(=O)O`, the Potency entry in [1], in assay [2], in assay [3], in assay [4], in assay [5] and in assay [6] was “inactive” throughout. In addition, the Potency result in assay [7], in [8] and in assay [9] was “inactive” each time.
`COC(F)(F)C(Cl)Cl`: the Potency entry in assay [1], in assay [2], in [3], in [4], in assay [5] and in assay [6] was “inactive” throughout. The Potency result in assay [7], in assay [8] and in assay [9] was “inactive” in each case.
In the case of `CC1=C(/C=C/C(C)=C/C=C/C(C)=C/C=C/C=C(C)/C=C/C=C(C)/C=C/C2=C(C)C(=O)CCC2(C)C)C(C)(C)CCC1=O`, the Potency result in assay [1], in assay [2], in [3], in assay [4], in assay [6] and in assay [7] was “inactive” in each case. In addition, the Potency result in assay [8] and in assay [9] was “inactive” in each case.
Regarding `COc1ccc2c(c1)N(C[C@H](C)CN(C)C)c1ccccc1S2`, the Potency result in assay [1], in assay [2], in [3], in [4], in [6] and in assay [7] was “inactive” in each case. For the same compound, in assay [8], the Potency entry was “inactive”.
Take `CC(Oc1ccccc1)C(=O)N[C@@H]1C(=O)N2[C@@H]1SC(C)(C)[C@@H]2C(=O)O` (some centres not stated): the Potency result in [1], in assay [2], in assay [3], in [4], in assay [5] and in assay [6] was “inactive” each time. Moreover, the Potency entry in assay [7], in assay [8] and in assay [9] was “inactive” each time.
In the case of `CCCCCCCCCCCCCCCC(=O)OCCC1CCN(CCCN2c3ccccc3Sc3ccc(S(=O)(=O)N(C)C)cc32)CC1`, the Potency entry in assay [1], in [2], in [3], in assay [4], in assay [6] and in assay [7] was “inactive” throughout. The Potency result in [8] and in assay [9] was “inactive” each time.
Take `CCN1C(=O)NC(c2ccccc2)C1=O` (configuration not stated): the Potency entry in assay [1], in assay [2], in assay [3], in assay [4], in [6] and in [7] was “inactive” throughout. Moreover, the Potency result in assay [8] and in assay [9] was “inactive” throughout.
Consider `COc1cc(Br)c(C[N+]2(CCOCCC3CCC4CC3C4(C)C)CCOCC2)cc1OC` (configuration not stated), for which the Potency result in assay [1], in assay [2], in assay [3], in assay [4], in assay [6] and in [7] was “inactive” throughout. Moreover, the Potency result in assay [8] and in assay [9] was “inactive” in each case.
For the compound `CCCCCCCCCCCC(=O)N(CCO)CCO`, the Potency entry in assay [1], in [2], in [3], in assay [4], in assay [6] and in assay [7] was “inactive” in each case. In addition, the Potency entry in assay [8] and in assay [9] was “inactive” in each case.
As for `COc1cc(NCCCC(C)N)c2ncccc2c1` (configuration not stated), the Potency entry in [1], in assay [2], in assay [3], in [4], in assay [6] and in [7] was “inactive” each time. For the same compound, the Potency result in assay [8] and in assay [9] was “inactive” in each case.
For the compound `CCCOc1cc(N)ccc1C(=O)OCCN(CC)CC`, the Potency result in assay [1], in assay [2], in assay [3], in [4], in [6] and in [7] was “inactive” in each case. The Potency entry in [8] and in [9] was “inactive” each time.
In the case of `CC#CCC(C)[C@H](O)/C=C/[C@@H]1[C@H]2c3cccc(CCCC(=O)O)c3O[C@H]2C[C@H]1O` (some centres not stated), the Potency entry in [1], in assay [2], in [3], in assay [4], in assay [6] and in assay [7] was “inactive” throughout. The Potency entry in [8] and in [9] was “inactive” in each case.
`NNc1nnc(Cc2ccncc2)c2ccccc12`: the Potency entry in [1], in [2], in assay [3], in assay [4], in [6] and in assay [7] was “inactive” throughout. The Potency result in assay [8] and in [9] was “inactive” in each case.
